Among the data in the supplement of paper PMC6555819 are PBM binding z-score values, retold here.

Holding throughout (assay): PBM binding z-score (relative to random genomic background probes); higher = stronger binding; sequences stand for … in GC…GCGATTGACAGCGTAGAATGAAGG
Assay [1] relates to RARb homodimer (NR concentration 270 nM). In short, it runs like this:
(§1)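 Custom Agilent 4×180K protein-binding microarrays carried double-stranded probes, each with a 34-nt variable region. These regions held direct-repeat seeds, single-nucleotide variants, half-site ablations and random human genomic background sequences. Ligand-free nuclear receptor dimers were incubated on the arrays for 1 h, antibodies against each partner (one per run) detected binding, and scanned fluorescence was regression-normalized. Binding z-scores take the random background probes as reference.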

In assay [2] the test system is RARg:RXRa (NR concentration 270 nM, RXRa partner concentration 90 nM). The method, boiled down: as §1
The subject of assay [3] is RARg homodimer (NR concentration 270 nM). In short, it runs like this: as §1
In assay [4] the test system is RXRa DBDmut IVT, anti-RXR (DBD mutation: RXRa K156A/R161A, NR concentration 90 nM). In short, it runs like this:
as §1

Assay [5] has as its system RXRa homodimer (NR concentration 180 nM). The method, boiled down: as §1
In assay [6] the test system is THRa:RXRa (NR concentration 90 nM, RXRa partner concentration 90 nM). The method, boiled down: as §1
The test system of assay [7] is THRa homodimer (NR concentration 90 nM). In short, it runs like this: as §1
Assay [8] deals with VDR homodimer (NR concentration 270 nM). The method, boiled down: as §1

Turning to CCGACTGGGGCAAAAGGTTACCATAAGCCAGCCC, the PBM binding z-score in assay [1] is 3.28; in assay [2] it was 3.72; in assay [3], 2.32; in assay [4], 0.0121; in assay [5], 2.71; in assay [6] it was 1.44. Moreover, the figures for the PBM binding z-score in assay [7] and in assay [8] were -0.187 and -0.455, respectively.

For the sequence CCTTACGGGTCACTGACAGGTTTTAGCATTTGGA, the PBM binding z-score in assay [1] came to 3.06; in assay [2] it was 4.89; in assay [3], 4.41; in assay [4], 1.81; in assay [5], 4.92; in assay [6] it was 2.53. The PBM binding z-score in assay [7] is 0.0377; in assay [8] it was 1.01.

Consider TCATATAGGTAAAAGGTGAAAGACGGTGTGGTAA, for which the PBM binding z-score in assay [1] came to 1.74; in assay [2] it was 2.01; in assay [3] it was 0.857; in assay [4], 1.7; in assay [5], 3.05; in assay [6], 1.55. Moreover, the figures for the PBM binding z-score in assay [7] and in assay [8] were 0.208 and 0.152, respectively.

Consider CCAAGTAGGTTATGGGGCATTCAGGCAACGGTGA, for which the PBM binding z-score in assay [1] stood at 0.93; in assay [2], 0.634; in assay [3], 0.608; in assay [4] it was 0.0857; in assay [5], 0.733; in assay [6] it was 0.508. For the same sequence, the PBM binding z-score in assay [7] was -0.0137; in assay [8], 0.318.

For the sequence ATCTCTAGGTAAGACTCAGTTCAGTTAAGAACGC, the PBM binding z-score was 0.724 in assay [1]; 0.306 in assay [2]; 0.466 in assay [3]; 0.735 in assay [4]; -0.175 in assay [5]; 1.44 in assay [6]. The PBM binding z-score came to 0.728 in assay [7] and 1.6 in assay [8].

In the case of CATACAGGGTCAGCTAGGACAGAGTAGGGACGGC, the PBM binding z-score in assay [1] turned out to be 3.14; in assay [2] it was 4.21; in assay [3] it was 4.66; in assay [4], 1.58; in assay [5] it was 3.74; in assay [6] it was 3.54. Besides, the PBM binding z-score in assay [7] was found to be 1.31; in assay [8], 1.19.

Consider TCATATAGGAAAAAGGTGAAAGTCGGTGTGGTAA, for which the PBM binding z-score in assay [1] was found to be 1.66; in assay [2] it was 0.803; in assay [3], 0.339; in assay [4], 1.88; in assay [5], 1.5; in assay [6], 1.11. In addition, the PBM binding z-score in assay [7] was 0.221; in assay [8], 0.152.

With ACAGACAGCTGATGAAGGTAACTCAGGCTATCAT, the PBM binding z-score is -0.303 in assay [1]; 0.146 in assay [2]; 0.225 in assay [3]; -0.306 in assay [4]; 0.083 in assay [5]; 0.595 in assay [6]. Also, the PBM binding z-score in assay [7] is -0.25; in assay [8], 0.0545.

In the case of TCGAGTAAGTTACCAATGGGGCATTCAGCTTTCT, the PBM binding z-score in assay [1] is -0.474; in assay [2], -0.261; in assay [3] it was -0.771; in assay [4], 0.494; in assay [5], -0.0395; in assay [6], -0.445. Moreover, the PBM binding z-score in assay [7] is -0.524; in assay [8] it was -0.319.

Take CTCGAAAGGTCGGTTGTGGTGAGTATACGGATAA: the PBM binding z-score was 1.92 in assay [1]; 2.21 in assay [2]; 2.35 in assay [3]; 1.08 in assay [4]; 1.79 in assay [5]; 2.66 in assay [6]. For the same sequence, the PBM binding z-score in assay [7] worked out at 0.291; in assay [8] it was 0.903.

Consider CCTAGTTGGTCAAGATCACACACGCTATAGGTAC, for which the PBM binding z-score in assay [1] amounted to 0.785; in assay [2] it was 0.893; in assay [3], 1.22; in assay [4], 0.493; in assay [5], 0.581; in assay [6], 0.0913. Moreover, the PBM binding z-score was found to be 0.528 in assay [7] and 0.699 in assay [8].

Regarding CTCGAAAGGTCGGTTGAGGTGAATATACGGATAA, the PBM binding z-score in assay [1] was 2.32; in assay [2], 2.98; in assay [3], 2.77; in assay [4], 0.545; in assay [5] it was 2.5; in assay [6], 5.06. For the same sequence, the PBM binding z-score in assay [7] is 1.58; in assay [8] it was 0.52.

For the sequence CCTTACGGGTCACTCCAGGTTAGAGCATCGGAGT, the PBM binding z-score came out at 3.08 in assay [1]; 4.43 in assay [2]; 4.37 in assay [3]; 1.55 in assay [4]; 4.07 in assay [5]; 4.81 in assay [6]. The figures for the PBM binding z-score in assay [7] and in assay [8] were 0.277 and 1.18, respectively.

Consider AGTCAAAGTTCAGGACGCGGTAACGTAAAGCACG, for which the PBM binding z-score in assay [1] was determined as 3.04; in assay [2], 4.4; in assay [3] it was 4.94; in assay [4] it was 2.98; in assay [5], 2.78; in assay [6], 2.74. The PBM binding z-score was found to be 1.23 in assay [7] and 1.79 in assay [8].
